# In PubChem BioAssay (Tox21):
# Several values for one entry are separate records, joined by “and”; a condition that tells them apart may be missing. Equal entries are not always repeated. Inconclusive results are not listed. Where a call stands in place of a potency, no number is given. More than one record can exist for a structure, and the calls need not agree. Activity calls are given as the source filed them. Unless noted, the call rests on the fitted dose curve; in most records, active means well fitted curve in the direction sought with a large enough effect in the repeat runs; inconclusive means weak or mixed curves; inactive means no such curve, though single readings can be large; an effect the other way counts as inactive or inconclusive.
# Columns and labels:
# [1] = target: Thyrotropin receptor (Homo sapiens) (UniProt P16473); test: qHTS assay to identify small molecule agonists of the thyroid stimulating hormone receptor (TSHR) signaling pathway (AID 1224843; calls by dose curve; further: nearly all actives have a fitted effect of over 45% in size)
# Method in brief: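 Screening of the Tox21 10K collection used HEK293 cells engineered with TSHR at 800 cells per well. After a 30-min room-temperature compound exposure, HTRF cAMP reagents were added and fluorescence recorded 1 h later.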
# [2] = qHTS assay to identify small molecule agonists of the hypoxia (HIF-1) signaling pathway - cell viability counter screen (AID 1224844; calls by dose curve; further: nearly all actives have a fitted effect of over 50% in size)
# Method in brief: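 ME-180 HRE-bla cells, 2,000/well, 0.5% dialyzed FBS; 5 hr settle, 17 hr compound at 37C/5% CO2; CCF4-AM reporter read first, then CellTiter-Glo luminescence after 30 min RT.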
# [3] = qHTS assay to identify small molecule agonists of H2AX (AID 1224845; active means well fitted activation curve with a large enough effect in the signal ratio in the repeat runs, not every such curve was filed as active; the % refers to the signal ratio)
# Method in brief: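 Phospho-H2AX Ser139 measured by HTRF (ex 320 nm; em 665 and 620 nm) after 24 hr antibody incubation. Compounds, 15 concentrations, 0.76% DMSO, were applied to CHO-K1 cells for 3hr at 37C before lysis.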
# [4] = qHTS assay to identify small molecule agonists of the hypoxia (HIF-1) signaling pathway (AID 1224846; active means well fitted activation curve with a large enough effect in the signal ratio in the repeat runs, not every such curve was filed as active; the % refers to the signal ratio)
# Method in brief: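 Cell line: CellSensor HRE-bla ME-180; 2,000 cells/well; 0.5% dialyzed FBS; 5 h preincubation; DMSO compound pin transfer; 17 h, 37C, 5% CO2; CCF4-AM added; bla FRET signal scored for activation.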
# [5] = qHTS assay to identify small molecule agonists of H2AX - cell viability counter screen (AID 1224847; calls by dose curve; further: nearly all actives have a fitted effect of over 30% in size; further: potency means the concentration at half of the fitted maximal effect)
# Method in brief: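 For this counter screen, overnight-attached CHO-K1 cells received test compounds (15 concentrations, 0.76% DMSO final); 3 hr later at 37C, CellTiter-Glo reagent was added and luminescence recorded after 30 min at room temperature.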
# [6] = qHTS RealTime-Glo MT Cell Viability Assay in HepG2 cells - 24 hour (AID 1224867); further: nearly all actives have a fitted effect of over 50% in size
# Method in brief: (§1)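 Cell number in HepG2 cultures estimated from NanoLuc luminescence generated by metabolic reduction of a prosubstrate by living cells. The homogeneous, nonlytic format allowed repeated reads at 0, 8, 16, 24, 32 and 40 h of compound exposure.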
# [7] = qHTS RealTime-Glo MT Cell Viability Assay in HEK293 cells - 32 hour (AID 1224868); further: nearly all actives have a fitted effect of over 50% in size; further: potency means the concentration at half of the fitted maximal effect
# Method in brief: (§2)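 Homogeneous bioluminescent viability format in HEK293 cells (600 cells/well). Following 5 h at 37 C/5% CO2, 23 nL compound was pintooled; the signal was measured repeatedly during 40 h incubation.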
# [8] = A CellTox Green Cytotoxicity Assay to monitor cytotoxicity in HEK293 cells - 0 hour (AID 1224869); further: nearly all actives have a fitted effect of over 50% in size
# Method in brief: (§3)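 Nonlytic real-time cytotoxicity: HEK293 + CellTox Green reagent plated, 5 h preincubation, pintool compound addition (23 nL in DMSO), 37 C for 40 h, fluorescence measured at successive time points.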
# [9] = qHTS RealTime-Glo MT Cell Viability Assay in HepG2 cells - 40 hour (AID 1224870); further: nearly all actives have a fitted effect of over 50% in size
# Method in brief: (§4)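 Real-time viability: cells seeded at 600 per well together with NanoLuc and cell-permeant prosubstrate, compounds added after 5 h incubation. Luminescence tracked at 0, 8, 16, 24, 32 and 40 h of exposure.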
# [10] = A CellTox Green Cytotoxicity Assay to monitor cytotoxicity in HEK293 cells - 40 hour (AID 1224871); further: nearly all actives have a fitted effect of over 45% in size; further: potency means the concentration at half of the fitted maximal effect
# Method in brief: as §3
# [11] = qHTS RealTime-Glo MT Cell Viability Assay in HEK293 cells - 16 hour (AID 1224872); further: nearly all actives have a fitted effect of over 50% in size; further: potency means the concentration at half of the fitted maximal effect
# Method in brief: as §2
# [12] = qHTS RealTime-Glo MT Cell Viability Assay in HepG2 cells - 8 hour (AID 1224873); further: nearly all actives have a fitted effect of over 55% in size
# Method in brief: as §4
# [13] = qHTS RealTime-Glo MT Cell Viability Assay in HEK293 cells - 40 hour (AID 1224874); conditions: RealTime-Glo luminescence; max response: stronger effect = lower value; further: nearly all actives have a fitted effect of over 50% in size; further: potency means the concentration at half of the fitted maximal effect
# Method in brief: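 Cells were seeded together with NanoLuc luciferase and a prosubstrate that viable cells reduce to a luciferase substrate. After a 5 h incubation at 37 C/5% CO2, compounds were added and luminescence was measured repeatedly during 40 h of treatment.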
# [14] = A CellTox Green Cytotoxicity Assay to monitor cytotoxicity in HEK293 cells - 24 hour (AID 1224875); further: nearly all actives have a fitted effect of over 45% in size
# Method in brief: as §3
# [15] = A CellTox Green Cytotoxicity Assay to monitor cytotoxicity in HepG2 cells - 16 hour (AID 1224876); further: nearly all actives have a fitted effect of over 45% in size; further: potency means the concentration at half of the fitted maximal effect
# Method in brief: (§5)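 Read-out is fluorescence of a cyanine dye excluded from live cells that stains DNA of dead HepG2 cells, with signal proportional to cytotoxicity. Plates were read at 0, 8, 16, 24, 32 and 40 h after compound addition.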
# [16] = qHTS RealTime-Glo MT Cell Viability Assay in HepG2 cells - 32 hour (AID 1224877); further: nearly all actives have a fitted effect of over 55% in size
# Method in brief: as §1
# [17] = A CellTox Green Cytotoxicity Assay to monitor cytotoxicity in HepG2 cells - 24 hour (AID 1224878); further: nearly all actives have a fitted effect of over 45% in size; further: potency means the concentration at half of the fitted maximal effect
# Method in brief: as §5
# [18] = A CellTox Green Cytotoxicity Assay to monitor cytotoxicity in HepG2 cells - 40 hour (AID 1224879); further: nearly all actives have a fitted effect of over 40% in size; further: potency means the concentration at half of the fitted maximal effect
# Method in brief: as §5
# [19] = qHTS assay to identify small molecule antagonists of the estrogen related receptor (ERR) signaling pathway from Tox21 library (AID 1224848); further: nearly all actives have a fitted effect of over 50% in size
# Method in brief: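 Antagonist-mode screen of the Tox21 10K library in an NTP-provided ERR reporter cell line; 18 h compound exposure at 37 C, luminescence measured with ONE-Glo.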
# [20] = qHTS assay to identify small molecule agonists of the estrogen related receptor (ERR) signaling pathway from Tox21 library (AID 1224849; calls by dose curve; further: nearly all actives have a fitted effect of over 15% in size); conditions: ERR reporter cell line, ONE-Glo luciferase, 18 h
# Method in brief: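 ERR cells, 6 h pre-incubation 37 C/5% CO2; cpd in DMSO pinned; 18 h 37 C; ONE-Glo added, 30 min RT; luminescence read. Agonist mode, qHTS.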
# Thyrotropin receptor (Homo sapiens), sequence (P16473 whole entry, looked up): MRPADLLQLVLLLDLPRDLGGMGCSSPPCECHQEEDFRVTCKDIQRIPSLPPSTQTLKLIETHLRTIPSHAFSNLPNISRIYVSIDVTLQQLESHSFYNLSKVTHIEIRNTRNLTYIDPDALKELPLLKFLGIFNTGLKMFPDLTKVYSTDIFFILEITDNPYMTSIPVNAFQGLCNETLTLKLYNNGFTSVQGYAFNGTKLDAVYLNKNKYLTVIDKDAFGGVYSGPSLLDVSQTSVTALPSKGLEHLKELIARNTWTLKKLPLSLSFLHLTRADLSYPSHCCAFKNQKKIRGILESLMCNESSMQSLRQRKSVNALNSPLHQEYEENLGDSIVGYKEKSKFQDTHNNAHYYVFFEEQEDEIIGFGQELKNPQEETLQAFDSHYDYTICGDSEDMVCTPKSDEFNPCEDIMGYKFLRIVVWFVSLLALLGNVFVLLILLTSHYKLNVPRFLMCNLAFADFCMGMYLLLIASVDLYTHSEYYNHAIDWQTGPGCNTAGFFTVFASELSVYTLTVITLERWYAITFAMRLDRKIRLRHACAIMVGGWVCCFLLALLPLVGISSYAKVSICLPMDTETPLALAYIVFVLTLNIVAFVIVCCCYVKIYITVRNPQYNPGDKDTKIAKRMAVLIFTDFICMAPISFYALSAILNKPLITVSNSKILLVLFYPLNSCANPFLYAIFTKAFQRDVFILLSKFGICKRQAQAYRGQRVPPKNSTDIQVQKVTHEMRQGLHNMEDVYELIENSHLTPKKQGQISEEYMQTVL
structure (smiles),measurement,setting,value
C=C(C)C(=O)OCC(C)O (stereo not drawn),Potency,[1],inactive
same,Potency,[2],inactive
same,Potency,[3],inactive
same,outcome,[4],inactive
same,Potency,[5],inactive
same,Potency,[6],inactive
same,Potency,[7],inactive
same,Potency,[8],inactive
same,Potency,[9],inactive
same,Potency,[10],inactive
same,Potency,[11],inactive
same,Potency,[12],inactive
same,max response,[13],1.34% (inactive) and 8.53% (inactive) and -3.84% (inactive)
same,Potency,[14],inactive
same,Potency,[15],inactive
same,Potency,[16],inactive
same,Potency,[17],inactive
same,Potency,[18],inactive
CCCC[P+](CCCC)(CCCC)CCCC,Potency,[1],inactive
same,Potency,[2],inactive
same,Potency,[3],inactive
same,outcome,[4],inactive
same,Potency,[5],inactive
same,Potency,[6],inactive
same,Potency,[7],19.4 µM (active) and 15.8 µM (active) and 3.89 µM (active)
same,Potency,[8],inactive
same,Potency,[9],inactive
same,Potency,[10],inactive
same,Potency,[11],21.8 µM (active)
same,Potency,[12],inactive
same,Potency,[13],21.8 µM (active) and 17.7 µM (active) and 4.36 µM (active)
same,Potency,[14],inactive
same,Potency,[15],inactive
same,Potency,[16],inactive
same,Potency,[17],inactive
same,Potency,[18],inactive
O=c1[nH]cnc2c1ncn2[C@H]1CC[C@@H](CO)O1,Potency,[1],inactive
same,Potency,[2],inactive
same,outcome,[4],inactive
same,Potency,[5],inactive
same,Potency,[19],inactive
same,"activity change, positive = activation",[20]; at 42.5 µM (top of the series),4.94% (inactive)
same,"activity change, positive = activation",[20]; at 92.4 µM (top of the series),7.43% (inactive) and 1.63% (inactive)
same,Potency,[6],inactive
same,Potency,[7],inactive
same,Potency,[8],inactive
same,Potency,[9],inactive
same,Potency,[10],inactive
same,Potency,[11],inactive
same,Potency,[12],inactive
same,max response,[13],9.2% (inactive) and 0.925% (inactive) and -0.369% (inactive)
same,Potency,[14],inactive
same,Potency,[15],inactive
same,Potency,[16],inactive
same,Potency,[17],inactive
same,Potency,[18],inactive
NC(CO)(CO)CO,Potency,[1],inactive
same,Potency,[2],inactive
same,Potency,[3],inactive
same,outcome,[4],inactive
same,Potency,[5],inactive
same,Potency,[6],inactive
same,Potency,[7],inactive
same,Potency,[8],inactive
same,Potency,[9],inactive
same,Potency,[10],inactive
same,Potency,[11],inactive
same,Potency,[12],inactive
same,Potency,[14],inactive
same,Potency,[15],inactive
same,Potency,[16],inactive
same,Potency,[17],inactive
same,Potency,[18],inactive
NS(=O)(=O)c1cc2c(cc1Cl)NCNS2(=O)=O,Potency,[1],inactive
same,Potency,[2],inactive
same,Potency,[3],inactive
same,Potency,[5],inactive
same,Potency,[19],inactive
same,"activity change, positive = activation",[20]; at 42.5 µM (top of the series),-0.0876% (inactive)
same,"activity change, positive = activation",[20]; at 92.4 µM (top of the series),0.0385% (inactive) and 5.11% (inactive)
same,Potency,[6],inactive
same,Potency,[7],inactive
same,Potency,[8],inactive
same,Potency,[9],inactive
same,Potency,[10],inactive
same,Potency,[11],inactive
same,Potency,[12],inactive
same,max response,[13],0.173% (inactive) and -4.85% (inactive) and 1.86% (inactive)
same,Potency,[14],inactive
same,Potency,[15],inactive
same,Potency,[16],inactive
same,Potency,[17],inactive
same,Potency,[18],inactive
CCCCC(CC)C(=O)O (stereo not drawn),Potency,[1],inactive
same,Potency,[2],inactive
same,Potency,[3],inactive
same,outcome,[4],inactive
same,Potency,[5],inactive
same,Potency,[6],inactive
same,Potency,[7],inactive
same,Potency,[8],inactive
same,Potency,[9],inactive
same,Potency,[10],inactive
same,Potency,[11],inactive
same,Potency,[12],inactive
same,Potency,[14],inactive
same,Potency,[15],inactive
same,Potency,[16],inactive
same,Potency,[17],inactive
same,Potency,[18],inactive
CCOc1ccc(NC(C)=O)cc1,Potency,[1],inactive
same,Potency,[2],inactive
same,outcome,[4],inactive
same,Potency,[5],inactive
same,Potency,[19],inactive
same,"activity change, positive = activation",[20]; at 42.5 µM (top of the series),9.79% (inactive)
same,"activity change, positive = activation",[20]; at 92.4 µM (top of the series),9.07% (inactive) and -21.8% (inactive)
same,Potency,[6],inactive
same,Potency,[7],inactive and 24.5 µM (active)
same,Potency,[8],inactive
same,Potency,[9],inactive
same,Potency,[10],inactive
same,Potency,[11],inactive
same,Potency,[12],inactive
same,Potency,[13],21.9 µM (active)
same,max response,[13],2.25% (inactive) and 1.74% (inactive)
same,Potency,[14],inactive
same,Potency,[15],inactive
same,Potency,[16],inactive
same,Potency,[17],inactive
same,Potency,[18],inactive
CN(C)CCOC(c1ccccc1)c1ccccc1,Potency,[1],inactive
same,Potency,[2],inactive
same,Potency,[3],inactive
same,Potency,[5],inactive
same,Potency,[6],inactive
same,Potency,[7],inactive
same,Potency,[8],inactive
same,Potency,[9],inactive
same,Potency,[10],inactive
same,Potency,[11],inactive
same,Potency,[12],inactive
same,max response,[13],-18.9% (inactive) and -8.63% (inactive) and 0.403% (inactive)
same,Potency,[14],inactive
same,Potency,[15],inactive
same,Potency,[16],inactive
same,Potency,[17],inactive
same,Potency,[18],inactive
CCCCCCc1ccc(O)cc1O,Potency,[1],inactive
same,Potency,[2],inactive
same,Potency,[3],inactive
same,outcome,[4],inactive
same,Potency,[5],113 µM (active) and 101 µM (active)
same,Potency,[19],inactive
same,"activity change, positive = activation",[20]; at 42.5 µM (top of the series),2.16% (inactive)
same,"activity change, positive = activation",[20]; at 92.4 µM (top of the series),-16.7% (inactive) and -6.89% (inactive)
same,Potency,[6],inactive
same,Potency,[7],21.9 µM (active) and 9.77 µM (active)
same,Potency,[8],inactive
same,Potency,[9],inactive
same,Potency,[10],49.1 µM (active) and 49 µM (active) and inactive
same,Potency,[11],19.6 µM (active) and 11 µM (active)
same,Potency,[12],inactive
same,Potency,[13],19.6 µM (active) and 12.3 µM (active)
same,Potency,[15],inactive and 43.6 µM (active) and 21.3 µM (active)
same,Potency,[16],inactive
same,Potency,[17],49.1 µM (active) and 38.9 µM (active) and 21.3 µM (active)
same,Potency,[18],49.1 µM (active) and 38.9 µM (active) and 19 µM (active)
